Results filed as inconclusive are left out. Active and inactive are the calls of the source. How the source made its calls: active means hit-call score of the fitted dose curve at least 0.9, where 1 is the maximum; inconclusive means response in the unintended direction; inactive means score below 0.9.
Biological target: Glucocorticoid receptor (Homo sapiens) (UniProt P04150)
Experiment: ATG_GR_TRANS: Attagene TRANS-FACTORIAL HepG2 Assay for human Glucocorticoid Receptor (GR) (AID 2282978);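 further: activators score as hits since higher reporter transcript over DMSO is fitted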
Conditions: HepG2 Attagene TRANS GR reporter, mRNA transcription
Procedure: ATG_TRANS is a cell-based, multiplexed-readout assay that uses HepG2, a human liver cell line, with measurements taken at 24 hours after chemical dosing in a 24-well plate.ATG_GR_TRANS is one of 30 assay component(s) measured or calculated from the ATG_TRANS assay. It is designed to make measurements of mRNA induction, a form of inducible reporter, as detected with fluorescence intensity signals by Reverse transcription polymerase chain reaction (RT-PCR) and Capillary electrophoresis technology.Data from the assay component ATG_GR_TRANS was analyzed into 1 assay endpoint. This assay endpoint, ATG_GR_TRANS, was analyzed in the positive analysis fitting direction relative to DMSO as the negative control and baseline of activity. Using a type of inducible reporter, measures of mRNA for gain-of-signal activity can be used to understand the reporter gene at the transcription factor-level as they relate to the gene NR3C1. Furthermore, this assay endpoint can be referred to as a primary readout, because this assay has produced multiple assay endpoints where this one serves a reporter gene function. To generalize the intended target to other relatable targets, this assay endpoint is annotated to the nuclear receptor intended target family, where the subfamily is steroidal.
Human liver HepG2 cells are transiently transfected with multiple reporter transcription units (MRTUs) in 6-well plates using FuGene 6 reagent (Roche; 3 ml FuGene/1 mg DNA). The MRTU constructs are regulated by a cis-regulating element (promoter). […] A major difference between the CIS and TRANS system is that in CIS activities of endogenous TFs are measured, whereas the TRANS assay evaluates changes in activities of exogenous, chimeric NR-Gal4 proteins. […] At the end of 24 hour incubation, total RNA was isolated using TriZol reagent (Invitrogen). The isolated RNA is then reverse-transcribed using oligo(dT) primer and Mo-MLV reverse transcriptase (Invitrogen) with DNAse I (Ambion) treatment for 30 min. The one-tenth of the produced cDNA was amplified by PCR using Taq DNA polymerase (Invitrogen) and two reporter sequence-specific primers. The PCR products were fluorescently labeled by primer extension with 6-arboxyfluorescein (6-FAM) 5'-labeled reporter sequence-specific primer (2 min at 95 C, 20 s at 68 C and 10 min at 72 C) and these products were digested with 5U of HpaI (New England Biolabs) for 2h at 37 C. The fragments were purified using Qiaquick PCR columns (Qiagen), analyzed on an ABI 3130xL genetic analyzer (Applied Biosystems) with peak positions identified by using a set of X-rhodamine (ROX)-labeled MapMarker1000 molecular weight standards (BioVentures). The raw capillary electrophoresis data was processed using Attagraph software (Attagene).

Chain of Glucocorticoid receptor (Homo sapiens) (P04150 whole entry, looked up): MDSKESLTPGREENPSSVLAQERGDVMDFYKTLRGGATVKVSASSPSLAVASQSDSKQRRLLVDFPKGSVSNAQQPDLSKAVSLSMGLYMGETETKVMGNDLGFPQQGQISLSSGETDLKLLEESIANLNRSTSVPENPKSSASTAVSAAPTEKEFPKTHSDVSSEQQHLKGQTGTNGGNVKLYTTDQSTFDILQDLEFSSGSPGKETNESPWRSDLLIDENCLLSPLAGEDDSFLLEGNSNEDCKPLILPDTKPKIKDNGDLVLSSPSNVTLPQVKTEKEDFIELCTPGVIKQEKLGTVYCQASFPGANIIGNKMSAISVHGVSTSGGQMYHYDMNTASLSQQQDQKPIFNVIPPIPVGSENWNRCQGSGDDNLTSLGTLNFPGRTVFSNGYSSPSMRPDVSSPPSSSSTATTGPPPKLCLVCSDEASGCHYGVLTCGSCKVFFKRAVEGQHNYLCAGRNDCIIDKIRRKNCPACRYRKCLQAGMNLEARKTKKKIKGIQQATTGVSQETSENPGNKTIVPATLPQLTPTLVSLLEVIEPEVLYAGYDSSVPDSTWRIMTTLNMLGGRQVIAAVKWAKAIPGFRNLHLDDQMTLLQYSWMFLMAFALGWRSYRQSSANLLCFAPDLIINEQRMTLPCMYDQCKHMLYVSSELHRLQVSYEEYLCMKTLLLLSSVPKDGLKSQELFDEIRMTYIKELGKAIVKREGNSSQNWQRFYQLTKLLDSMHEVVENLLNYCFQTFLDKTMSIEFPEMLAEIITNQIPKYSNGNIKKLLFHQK

Question: For `CC1(C)C(C=C(Cl)Cl)C1C(=O)OC(C#N)c1cccc(Oc2ccccc2)c1` (centres undefined), which outcome is on record?
Answer: inactive

Question: `Nc1c(Cl)c(Cl)nc(C(=O)O)c1Cl` was tested. Which outcome did it give?
Answer: inactive

Question: With `COC(=O)NC(=S)Nc1ccccc1NC(=S)NC(=O)OC` as the compound, how does the outcome read?
Answer: inactive

Question: `O=c1n(Cl)c(=O)n(Cl)c(=O)n1Cl` was tested. Which outcome did it give?
Answer: inactive

Question: With `COC(=O)N(C(=O)N1CO[C@@]2(C(=O)OC)Cc3cc(Cl)ccc3C2=N1)c1ccc(OC(F)(F)F)cc1` as the compound, how does the outcome read?
Answer: inactive

Question: How did the outcome turn out when `CS(=O)(=O)c1ccc(C(=O)C2C(=O)CCCC2=O)c([N+](=O)[O-])c1` was run?
Answer: inactive

Question: With `CC(C)(C)C(=O)C(Oc1ccc(Cl)cc1)n1cncn1` (centres undefined) as the compound, how does the outcome read?
Answer: inactive

Question: How did the outcome turn out when `COc1cc(Cl)c(OC)cc1Cl` was run?
Answer: inactive

Question: Which outcome does the source give for `OC(c1ccc(Cl)cc1)(c1ccc(Cl)cc1)C(Cl)(Cl)Cl` here?
Answer: inactive

Question: How did the outcome turn out when `CSC(=O)c1c(C(F)F)nc(C(F)(F)F)c(C(=O)SC)c1CC(C)C` was run?
Answer: inactive

Question: For `CCOP(=O)(OCC)Oc1nc(Cl)c(Cl)cc1Cl`, which outcome is on record?
Answer: inactive

Question: With `COP(=S)(OC)Oc1ccc([N+](=O)[O-])c(C)c1` as the compound, how does the outcome read?
Answer: inactive

Question: `CC(C)=CC1C(C(=O)OCc2coc(Cc3ccccc3)c2)C1(C)C` (centres undefined) was tested. Which outcome did it give?
Answer: inactive

Question: How did the outcome turn out when `CC(C)N1C(=O)N(c2ccccc2)CSC1=NC(C)(C)C` was run?
Answer: inactive

Question: With `CCCN(CC)CC1COC2(CCC(C(C)(C)C)CC2)O1` (centres undefined) as the compound, how does the outcome read?
Answer: inactive

Question: Which outcome does the source give for `CS(=O)(=O)c1cc(C(F)(F)F)ccc1C(=O)c1cnoc1C1CC1` here?
Answer: inactive

Question: For `Cc1nc(N(C)C)nc(OC(=O)N(C)C)c1C`, which outcome is on record?
Answer: inactive

Question: `Cc1cc(C)nc(Nc2ccccc2)n1` was tested. Which outcome did it give?
Answer: inactive

Question: For `COc1ccc(-c2ccccc2)cc1NNC(=O)OC(C)C`, which outcome is on record?
Answer: inactive

Question: With `N#CN=C1SCCN1Cc1ccc(Cl)nc1` as the compound, how does the outcome read?
Answer: inactive

Question: `COCc1cnc(C2=NC(C)(C(C)C)C(=O)N2)c(C(=O)O)c1` (centres undefined) was tested. Which outcome did it give?
Answer: inactive

Question: For `Nc1c(Cl)c(F)nc(OCC(=O)O)c1Cl`, which outcome is on record?
Answer: inactive

Question: With `CC1(C)CCC(=Cc2ccc(Cl)cc2)C1(O)Cn1cncn1` (centres undefined) as the compound, how does the outcome read?
Answer: inactive

Question: Which outcome does the source give for `CCCCC(C#N)(Cn1cncn1)c1ccc(Cl)cc1` (centres undefined) here?
Answer: inactive

Question: For `Cc1ccc(N=CN(C)C=Nc2ccc(C)cc2C)c(C)c1`, which outcome is on record?
Answer: inactive

Question: `CC(C)N1C(=O)c2ccccc2NS1(=O)=O` was tested. Which outcome did it give?
Answer: inactive

Question: For `CCCCOCN(C(=O)CCl)c1c(CC)cccc1CC`, which outcome is on record?
Answer: inactive

Question: `CCOP(=S)(OCC)Oc1nc(Cl)n(C(C)C)n1` was tested. Which outcome did it give?
Answer: inactive

Question: How did the outcome turn out when `CC(C)C1(C)N=C(c2ncccc2C(=O)O)NC1=O` (centres undefined) was run?
Answer: inactive

Question: `O=C(Nc1ccccc1-c1ccc(Cl)cc1)c1cccnc1Cl` was tested. Which outcome did it give?
Answer: inactive

Question: With `N#Cc1c(Cl)cccc1Cl` as the compound, how does the outcome read?
Answer: inactive

Question: Which outcome does the source give for `C=C(C)CN(CC)c1c([N+](=O)[O-])cc(C(F)(F)F)cc1[N+](=O)[O-]` here?
Answer: inactive

Question: Which outcome does the source give for `CCOc1nc(F)cc2nc(S(=O)(=O)Nc3c(Cl)cccc3Cl)nn12` here?
Answer: inactive

Question: Which outcome does the source give for `CO/N=C(/C1=NOCCO1)c1ccccc1Oc1ncnc(Oc2ccccc2Cl)c1F` here?
Answer: inactive

Question: How did the outcome turn out when `CCOC(=O)C(C)OC(=O)c1cc(Oc2ccc(C(F)(F)F)cc2Cl)ccc1[N+](=O)[O-]` (centres undefined) was run?
Answer: inactive

Question: Which outcome does the source give for `N#Cc1c[nH]cc1-c1cccc2c1OC(F)(F)O2` here?
Answer: inactive

Question: Which outcome does the source give for `COc1cc(OC)nc(NC(=O)NS(=O)(=O)c2ncccc2OCC(F)(F)F)n1` here?
Answer: inactive

Question: Which outcome does the source give for `CCCC(=NOCC)C1=C(O)CC(CC(C)SCC)CC1=O` (centres undefined) here?
Answer: inactive

Question: `CC(C)Oc1cccc(NC(=O)c2ccccc2C(F)(F)F)c1` was tested. Which outcome did it give?
Answer: inactive
